According to ChEMBL document CHEMBL3988442, “University of Dundee, Small-Polar-MMV Screening Library” (2021):

Molecular target: AMP-activated protein kinase, AMPK (Homo sapiens) (UniProt P54646+O43741+P54619+Q9UGJ0+Q9Y478+Q13131+Q9UGI9)
Test: AMP-dependent Kinase enzyme assay. An in vitro enzyme assay that detects ADP turnover that is directly proportional to AMPK activity. This uses naive AMPK that is activated during the assay with MK-8722
Assay type: functional
Parameters: scale not given: direction of the effect not stated beside the values
Conditions: 30 µM

SMILES	Percent Effect
N#CC1COCCN1C(=O)c1ccc2[nH]ccc2c1 (stereo unspecified)	7.92%
CCc1cc(CNC(=O)c2cc(NC(=O)C(C)C)ccc2Cl)[nH]n1	0.911%
COc1ccccc1C(=O)N1CCN(C(=O)CCCc2cn[nH]c2)CC1	-2.48%
CC1(C)CC(CN2CCC3(CCC(=O)N(CCO)C3)CC2)CCO1 (stereo unspecified)	-1.98%
Cc1ccc(CNS(=O)(=O)CCCC#N)cc1F	7.39%
Cn1ccc(NC(=O)CN2CCN(C3CCCC3)C(=O)C2)n1	4.97%
Cc1c(CN2CCc3[nH]cnc3C2C2CC2)[nH]c2ccc(F)cc12 (stereo unspecified)	3.62%
CCOc1ccccc1CCC(=O)Nc1c(C)nn(C)c1C	8.9%
CC1(c2ncc(CN(CC(=O)O)Cc3ccccc3)cn2)CCCCO1 (stereo unspecified)	12.9%
CCC(C)(CC(=O)OC)NCc1cc(C)on1 (stereo unspecified)	-1.46%
COc1ncccc1C(=O)NCCn1cnc(C)cc1=O	-2.02%
CNC(=O)c1cn2cc(-c3ccc(F)cc3)n(CC=C(C)C)c(=O)c2n1	3.81%
Nc1nccnc1C(=O)NC1CCN(Cc2ccccc2)C1 (stereo unspecified)	7.89%
CSCCN1CCC(NC(=O)c2cccc(C3CCCNC3)c2)CC1 (stereo unspecified)	-2.91%
CC(C)N(Cc1ccccn1)C(=O)CCC(=O)c1ccc(F)cc1F	-0.0134%
O=C(NC1CCCC1)c1cc(Cn2cnc3ccccc32)on1	0.401%
CN(C(=O)c1ccc(C#N)cc1)c1nnc(C2CCOC2)s1 (stereo unspecified)	11.3%
COCc1ncc(CN2CCC3(CCNCC3)CC2)cn1	-3.83%
CC(C)(C)C(NC(=O)CCCS(C)(=O)=O)c1ccc(F)cc1F (stereo unspecified)	7.18%

SMILES	Percent Effect
CCc1ccc(NC(=O)CCN2CC(n3nc(C)cc3C)C2)cc1	-4.58%
CCn1cnnc1CCNc1nc(C)cc(C)c1C#N	-7.29%
CCn1nc(C)c(NC(=O)CN(C)C(C)c2nccs2)c1C (stereo unspecified)	-6.11%
CC(C)CN1CCC(NC(=O)N(C)Cc2csc3ccccc23)CC1	0.225%
CC(C)(C)CN(CCO)C(=O)Nc1cccc(N2CCNC2=O)c1	2.19%
Cc1cnc(CN(C)Cc2cccc(OC(F)(F)F)c2)cn1	-3.05%
CN(CCc1ccccn1)C(=O)Cn1cc(-c2ccccc2)nn1	-0.117%
CN(CC(O)C(F)(F)F)C(=O)Nc1cccc(N2CCCC2)c1 (stereo unspecified)	-4.79%
COCC(=O)N1CCN(C(C)c2ncc(-c3ccccc3)o2)CC1 (stereo unspecified)	2.58%
COCCN(Cc1cnn(C)c1)c1nc2c(s1)c(C)nn2C	-0.701%
C[C@@H]1CN(c2ccc(Cl)cn2)CC[C@@]1(O)C1CCOCC1	5.56%
Oc1cc(C2CCCCN2Cc2cccs2)nc(-c2ccccn2)n1 (stereo unspecified)	23.4%
O=C(Cc1c(F)cccc1Cl)NC1CCCCNC1=O (stereo unspecified)	7.73%
O=C(CC1COCCN1)N1CCC(N2CCc3ccccc3C2)CC1 (stereo unspecified)	-4.72%
O=C(c1cccc(-n2cnnc2)c1)N1C[C@@H](O)[C@H](N2CCOCC2)C1	15.5%
COc1ccc(-c2cc3nc(CCNC(=O)CN(C)C)nn3cn2)cc1	15%
CCC(Nc1ccc(CCN2CCCCC2)cc1)C(N)=O (stereo unspecified)	-12.9%
COC1CCCOC12CCN(C(=O)NCCc1cccs1)CC2 (stereo unspecified)	4.16%
Cc1cncc(C2CCN(Cc3ccncc3)CC2)n1	7.85%

SMILES	Percent Effect
CCn1cc(NC(=O)NCCN2CCCCCC2=O)cn1	87.7%
Cc1cnc(N2CCN(C(C)C(N)=O)CC2)nc1 (stereo unspecified)	-0.289%
O=C(CN1CCOCC1)N(c1ccccc1)c1ccccc1	8.05%
CCc1ccc(-c2noc(Cn3nc(C(N)=O)ccc3=O)n2)cc1	-8.7%
CC(=O)NCc1ccc(C(=O)N2CCCc3c(F)ccc(C)c32)o1	0.928%
CN1CC2(CCCN(C(=O)Cc3cccc(O)c3)C2)OC1=O (stereo unspecified)	8.24%
c1ccc(CCN2CCCC2c2cccc(Nc3nccs3)n2)cc1 (stereo unspecified)	3.49%
CCC(CNS(=O)(=O)c1cccc(C(=O)OC)c1)N1CCCC1 (stereo unspecified)	-8.76%
CC(C(=O)N1CCCC1)N1CCN(c2ncc(Cl)cn2)CC1 (stereo unspecified)	-1.02%
COC(=O)c1ccc(Cn2cccc(C(F)(F)F)c2=O)s1	3.31%
COc1ccccc1CNC(=O)C(C)N1CC(n2cc(C)cn2)C1 (stereo unspecified)	3.01%
CC(CO)NC(=O)Nc1ccc(CC#N)cc1 (stereo unspecified)	-1.29%
COC(=O)NCC(=O)NC1(C)CCc2ccccc2C1 (stereo unspecified)	12.8%
COC(=O)c1ccc(OCCn2cnc(C#N)n2)cc1	0.636%
Cc1cnn(CCNCC(=O)N2CCN(c3ccccc3)CC2)c1	-5.8%
CC(C)c1ccc(CN2CCCC3(CC2)CN(C)C(=O)O3)cc1 (stereo unspecified)	9.6%
Cc1cc(=O)n2nc(Oc3ccc(Cl)c(C)c3)sc2n1	-6.95%
CS(=O)(=O)Cc1noc(CN(Cc2ccco2)c2ccccc2)n1	3.02%
